Bioassay records deposited in PubChem BioAssay by National Center for Advancing Translational Sciences (NCATS).
TDP1 cell noCPT: qHTS for Inhibitors of human tyrosyl-DNA phosphodiesterase 1 (TDP1): qHTS in cells in absence of CPT; DT40 Tdp1-/- hTDP1 cells, no CPT, ATP luminescence, 48 h; Potency, µM (top dose mostly 46.2 µM), inactives show at the highest dose activity change, negative = growth inhibition, hits mostly inhibitors; 420,000 tested, 15% active; AID 686978, 2013; also: potency is read from the fitted curve at half-maximal effect; nearly all actives have a fitted effect of over 55% in size
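Seeded 400 DT40-hTDP1 cells/well (vehicle DMSO, no 20 nM CPT); pinned compounds; ≥48 hr at 37 °C; CellTiter-Glo luminescence as viability measure.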
IL1B secr inh: blocks inflammasome-driven IL-1 beta release; THP-1 LPS/ATP IL-1B secretion, AlphaLISA, 16 h; active compounds read low; activity change, % at 57.5 µM; 360,000 tested, 4.7% active; AID 743279; in the data active = activity change below about -50%; inconclusive = mostly about -30% to -49%
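THP-1 cells pretreated 1 hr with compounds (up to 57.5 uM final), then stimulated with LPS (250 ng/mL final) plus ATP (1.25 mM final); secreted IL-1B measured by AlphaLISA after 16 hr, decreased signal indicating inhibition.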
TDP1 cell CPT: DT40-hTDP1 cell growth loss with CPT; chicken DT40 Tdp1-/-;hTDP1 cells + 20 nM CPT, ATP luminescence, 48 h; Potency, µM (doses to about 46.2 µM), inactives show at the top dose activity change, negative = growth inhibition, hits mostly inhibitors; 420,000 tested, 12% active; AID 686979; also: potency is read from the fitted curve at half-maximal effect; nearly all actives have a fitted effect of over 55% in size
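Cell growth measured by CellTiter-Glo luminescence after a minimum 48 h, 37 C compound exposure with 20 nM CPT in Tdp1-knockout DT40 cells stably expressing hTDP1, seeded 400/well; qHTS titration format.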
HT1080 IDH1KD tx: toxicity to HT-1080 IDH1 knockdown cells (counter line). 360,000 tested, 2% active. Potency, µM (titrated, usually from 46.1 µM), without a hit: at the top dose activity, negative = toxicity, usual class: cytotoxic. AID 686971. HT-1080 IDH1 knockdown viability, ATP luminescence, 48 h;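 also: potency is read from the fitted curve at half-maximal effect; 0% = DMSO wells and -100% = cell-free medium wells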
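After a 2 h attachment period, IDH1KD HT-1080 cells took pin-transferred compound for 48 h at 37 °C; ATP-based luminescence after 10 min room-temperature reagent incubation reported viability.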
ALOX12 inh: ALOX12 (human) lipoxygenase inhibition; P18054; purified 12hLO, xylenol orange hydroperoxide absorbance; Potency, µM (highest dose often 108 µM), for the others: at the highest dose activity change, negative = inhibition, actives largely listed as inhibitors; 580,000 tested, 1.1% active; AID 1671190; also: potency is read from the fitted curve at half-maximal effect
Target sequence (P18054 whole entry, looked up): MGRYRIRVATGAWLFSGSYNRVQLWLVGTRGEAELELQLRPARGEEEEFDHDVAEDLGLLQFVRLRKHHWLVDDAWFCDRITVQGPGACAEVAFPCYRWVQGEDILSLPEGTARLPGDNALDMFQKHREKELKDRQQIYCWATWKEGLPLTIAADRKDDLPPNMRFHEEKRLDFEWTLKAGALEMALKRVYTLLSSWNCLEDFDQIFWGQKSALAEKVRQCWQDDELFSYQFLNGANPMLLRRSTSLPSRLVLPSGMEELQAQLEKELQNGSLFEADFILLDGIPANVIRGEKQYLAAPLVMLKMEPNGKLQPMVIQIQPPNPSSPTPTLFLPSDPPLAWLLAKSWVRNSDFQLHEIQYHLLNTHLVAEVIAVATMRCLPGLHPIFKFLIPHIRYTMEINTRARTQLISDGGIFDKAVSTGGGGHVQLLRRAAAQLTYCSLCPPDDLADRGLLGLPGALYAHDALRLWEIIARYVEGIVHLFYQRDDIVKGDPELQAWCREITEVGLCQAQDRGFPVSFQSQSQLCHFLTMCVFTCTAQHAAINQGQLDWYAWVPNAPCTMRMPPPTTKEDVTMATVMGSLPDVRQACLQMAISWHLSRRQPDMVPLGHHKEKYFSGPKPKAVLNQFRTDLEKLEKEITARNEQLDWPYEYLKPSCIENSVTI
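Purified human 12hLO at 150 nM in 25 mM Hepes, 0.01% Triton X-100, pH 7.0, preincubated 15 min at room temperature with compound. Reaction started with 40 uM arachidonic acid, 30 min at room temperature. Hydroperoxide measured by Fe-xylenol orange, 573/405 nm absorbance ratio.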
HT1080-NT tox: kills 2HG-producing HT-1080-NT fibrosarcoma cells. HT-1080-NT fibrosarcoma viability, CellTiter-Glo ATP luminescence, 48 h. Potency, µM (titrated, usually from 46.1 µM), for the others: top-dose activity, negative = less viability, hits mostly cytotoxic. 360,000 tested, 1.6% active;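 also: NT is the 2HG producing partner of a matched IDH1 knockdown line; potency is read from the fitted curve at half-maximal effect; 0% = DMSO-treated cells and -100% = media-only wells without cells; nearly all actives have a fitted effect of over 55% in size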
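HT-1080-NT fibrosarcoma cells (2HG-overproducing), 750 cells/well in RPMI with 5% FBS, dosed after 2 h and incubated 48 h at 37C. CellTiter-Glo luminescence normalized to DMSO and no-cell wells; concentration-response curves fitted and classed.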
An asterisk follows results filed as active; ? = inconclusive; · = no result shown; [ ] = another dose, or the depositor's remark. The sample as a whole holds a higher share of hits than the screen did. Unless noted, calls follow the shape of the dose curve; as a rule, active = well fitted curve in the direction sought with a large enough effect; inconclusive = small, poorly fitted or top-dose-only effect, or another doubt; inactive = no such curve, though single readings can be large; an effect the other way counts as inactive or inconclusive. Unless noted, % is scaled to controls: 0 for no effect and ±100 for the full control effect.

SMILES	TDP1 cell noCPT	IL1B secr inh	TDP1 cell CPT	HT1080 IDH1KD tx	ALOX12 inh	HT1080-NT tox
C=CCNC(=S)Nc1ccc(F)cc1Cl	·	·	·	·	53.4%	·
Cc1noc2c(NCCCn3ccnc3)cc(-c3ccccc3)nc12	·	·	·	·	68.3%[176 µM]	·
Cc1c(-c2cccc(NC(=O)c3ccc(F)c(F)c3)c2)nc2ncccn12	13µM*	·	?	·	-14.2%	·
Cc1ccc(-n2cc(CNC(C)Cn3cncn3)c(-c3ccc(F)cc3)n2)cc1 (stereo not drawn)	?	?	?	-8.8%	-1.3%	-19.3%
C=CCNC(=O)c1ccc(C(=O)NC(Cc2ccccc2)C(=O)O)cc1C(=O)O (stereo not drawn)	·	·	·	·	-50.4%	·
Cc1ccc(OCC(=O)Nc2ccc(C)c(S(=O)(=O)N3CCCCC3)c2)c([N+](=O)[O-])n1	?	-28.4	?	-9.9%	?	-4.4%
O=C(CCn1c(=O)c2cccn2c2cccnc21)N1CCN(c2ccc(F)cc2)CC1	16.4µM*	·	14.6µM*	·	-18.3%	·
Cc1ccc(N(Cc2cccs2)C(=O)c2ccccc2Cl)cc1	18.4µM*	·	13µM*	·	-1.5%	·
COc1ccc(C(C)(C)C)cc1NC(=O)COc1ccc(-c2nnco2)cc1	?	-50.0*	?	-7.5%	2.2%	-6.6%
Cc1cc2c(c(C)nn2-c2ccccc2)c(=O)o1	-14.7%	10.3	-3.4%	-0.4%	-12.9%	5.0%
CCc1ccc(NC(=O)c2cc3c(C)nc4ccccc4c3o2)cc1	16.4µM*	-139.1*	18.4µM*	?	-1.0%	-9.0%
NC(Cc1cnc[nH]1)c1csc(Nc2ccc(C(F)(F)F)cn2)n1 (stereo not drawn)	-25.8%	21.8	-21.3%	0.0%	-4.2%	0.2%
C/C=C/c1ccc(OCCCCOc2ccc(OC)cc2)c(OC)c1	-22.5%	-4.2	-14.0%	10.7%	-16.1%	11.8%
O=C1c2cc([N+](=O)[O-])ccc2-c2cc(Cl)c(NC(=O)C(F)(F)F)cc21	?	11.1	?	0.0%	?	0.1%
O=C(c1ccc(Cl)cc1)C1CCN(C(=O)c2ccc(F)cc2)CC1	10.3µM*	-4.5	20.6µM*	8.3%	-4.0%	-29.3%
CCc1ncc(C(=O)N(C)C2CCN(Cc3ccccc3)C2)cn1 (stereo not drawn)	·	·	·	·	9.7%	·
Cc1c(Cl)cccc1NC(=O)Cn1c(=O)nc(-c2ccccc2)c2ccccc21	16.4µM*	·	?	·	-20.3%	·
Cc1ccccc1-c1cc(C(=O)NCc2cccs2)nn1CC1CC(c2cccc([N+](=O)[O-])c2)=NO1 (stereo not drawn)	16.4µM*	-20.8	?	-8.9%	-19.0%	-0.7%
CSc1nnnn1-c1ccc(Cl)cc1	2.5%	4.7	7.7%	4.8%	-1.4%	3.1%
O=C(C[n+]1ccc(-c2ccccc2)cc1)Nc1ccc([N+](=O)[O-])cc1	14.6µM*	-18.9	10.3µM*	-1.0%	-4.9%	-7.5%
C/C=C(\C)C(=O)NCCN1C2=NC[C@H](C(C)C)N2C[C@H]1Cc1ccc(O)cc1	-5.4%	26.3	-0.2%	-2.5%	-33.8%	-0.1%
CCC(C)(C)NCc1ccco1	·	·	·	·	21.0%	·
COc1ccc(-n2cc(-c3ccc(OC(F)F)cc3)[n+]3c2CCCCC3)cc1	0.82µM*	?	1.3µM*	-24.6%	-5.4%	-27.2%
Cc1nc(/C=C/C(=O)N(Cc2ccccc2)C2CC2)cs1	·	·	·	·	21.0%	·
Cn1nc(C(=O)Nc2ccc(S(=O)(=O)N3CCCCC3)cc2)ccc1=O	20.6µM*	11.6	?	-10.3%	-22.1%	-16.8%
SMILES	TDP1 cell noCPT	IL1B secr inh	TDP1 cell CPT	HT1080 IDH1KD tx	ALOX12 inh	HT1080-NT tox
O=C(CSc1nc2ccccc2c2nc3ccccc3n12)NCc1ccco1	23.1µM*	-4.4	25.9µM*	-20.7%	?	-22.2%
C[N+](C)(C)CCOC(c1ccccc1)c1ccccc1	·	·	·	·	-0.2%	·
O=C(C1=C[C@@H](c2ccc(C(F)(F)F)cc2)C[C@@H](OCCCCO)O1)N1CCCCCCC1	?	-19.2	23.1µM*	9.1%	?	0.6%
COc1ccc(Cc2c(-c3cccc(Cl)c3)nc3c(C)cc(Br)cn23)c(C)c1	2.59µM*	?	2.59µM*	23.1µM*	7.94µM*	20.6µM*
C=C1CCC[C@]2(C)C[C@H]3OC(=O)C(CNC(CC)CO)[C@H]3CC12 (stereo partly drawn)	18.4µM*	-97.7*	?	20.6µM*	276.9%	?
Cn1c(=O)c2ccnn2c2ccc(C(=O)NCC3CCN(Cc4cccc(F)c4)CC3)cc21	·	·	·	·	-6.3%	·
O=S1(=O)NC2(CCCN(CCc3ccccc3)C2)COc2ccccc21 (stereo not drawn)	·	·	·	·	5.9%[6.33 µM]	·
O=C(Cc1ccccc1)N1CCCC(c2nn(-c3ccc(Cl)cc3)c(=O)[nH]2)C1 (stereo not drawn)	·	·	·	·	31.6µM*	·
Cc1ccc(C)c(CSc2cn(CCNC(=O)c3ccccc3F)c3ccccc23)c1	?	·	?	·	0.0%	·
C(=Nc1cccnc1)c1ccnc2ccccc12	1.78µM*	·	2µM*	·	·	·
O=c1nc2sc3ccccc3n2c(=O)n1-c1ccc(Cl)c(Cl)c1	10.3µM*	·	?	·	-28.3%	·
COc1cccc(/C=C/C(=O)Nc2ccc3nc4n(c(=O)c3c2)CCCC4)c1OC	18.4µM*	-10.3	20.6µM*	?	-2.9%	?
Cc1cc(C)cc(NC(=S)NCCc2ccc(Cl)cc2)c1	·	·	·	·	-3.6%	·
CCOC(=O)n1c(SCC(N)=O)nc2ccccc21	4.5%	-8.9	1.2%	7.7%	-13.0%	7.2%
CCCc1nc2ccc(Cl)cn2c1Cc1cccc(Cl)c1	8.2µM*	-2.9	10.3µM*	?	?	?
O=C(NCCn1cc(SCc2ccccc2)c2ccccc21)c1cccs1	7.31µM*	·	14.6µM*	·	?	·
CC1CN(C(=O)CCC(=O)NCc2cccc(Cl)c2)c2ccccc2S1 (stereo not drawn)	-28.4%	·	-25.3%	·	0.0%	·
CCOc1ccccc1NC(=O)CN1C(=O)COc2ccccc21	-6.3%	-8.0	0.2%	7.3%	0.0%	-1.4%
Cn1c2ccccc2c(=O)c2ccc(NCc3ccc4c(c3)OCO4)cc21	14.6µM*	-4.0	23.1µM*	-12.8%	?	-2.8%
Cc1onc(-c2c(F)cccc2Cl)c1C(=O)c1ccccc1	?	·	1.1%	8.8%	170.0%	2.4%
